Test results as given in PubChem BioAssay (EPA / NIEHS).
“And” between values parts separate entries of the source, which are not always exact repeats. Equal entries are not always repeated. A structure can be active in one record and inactive in another. The source made the active and inactive calls. The calls were made as follows: active = hit-call score of the fitted dose curve at least 0.9, where 1 is the maximum; inactive = score below 0.9.

test: BSK_4H_SRB: Viability Assessment in the BioMAP Diversity Plus: 4H Assay (AID 2283027); conditions: primary human endothelial cells (HUVEC);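 also: cells exposed to compound for 24 h before staining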;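 as to AC50: curves fitted both ways versus DMSO so AC50 may be loss or gain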
Procedure: BSK_4H is a cell-based, multiplexed-readout assay that uses umbilical vein endothelium, a human vascular primary cell, with measurements taken at 24 hours after chemical dosing in a 96-well plate.BSK_4H_SRB is an assay component measured in the BSK_4H assay. It measures […] related to cell death using Sulforhodamine staining technology.Data from the assay component BSK_4H_SRB was analyzed into 1 assay endpoint. This assay endpoint, BSK_4H_SRB, was analyzed with bidirectional fitting relative to DMSO as the negative control and baseline of activity. Using a type of viability reporter, gain or loss-of-signal activity can be used to understand changes in the signaling. Furthermore, this assay endpoint can be referred to as a primary readout, because this assay has produced multiple assay endpoints where this one serves a signaling function. To generalize the intended target to other relatable targets, this assay endpoint is annotated to the cell morphology intended target family, where the subfamily is cell conformation.
The levels of cell surface (or secreted, indicated by the prefix "s") biomarker endpoints were measured by ELISA. Overt cytotoxicity to cells in confluent adherent cultures (all systems other than the BT system) was assessed by measuring total protein levels using sulforhodamine B (SRB) staining in parallel cultures at the time of biomarker measurements, indicated as SRB endpoints. For proliferation assays for adherent cell types, individual cell types are cultured at sub-confluence and relative cell numbers quantified by SRB staining at time points optimized for each system (48 h: 3C and CASM3C systems; 72 h: BT and HDF3CGF systems; 96 h: SAg system). SRB was performed by staining cells with 0.1% SRB after fixation with 10% TCA and reading wells at 560 nm.Viability and proliferation of PBMC (T cells) was quantified by Alamar Blue reduction for the SAg and BT systems. For PBMC viability (referred to as PBMC Cytotoxicity within the assay endpoint names), cells were plated (75,000/well in a 96-well plate) and then chemical samples added for 1 h before addition of activators, SEB and TSST-1 (20 ng/mL final concentration each). Cells were incubated for 90 h. Then, Alamar Blue (20 uL/well) (Invitrogen, Cat DAL1100) was added for 6 h, and the plates were read with a fluorescence microplate reader at 546/580 nm (excitation/emission). For PBMC proliferation, cells were plated and activated as above but incubated for only 16 h prior to addition of Alamar Blue. Plates were read after 6 h.

Row | SMILES | outcome | AC50
1 | CCc1ccc(CCOc2ccc(CC3SC(=O)NC3=O)cc2)nc1 (stereo not given) | inactive | 
2 | CC(=O)NC1(c2cccc(F)c2)CCN(CC[C@@]2(c3ccc(Cl)c(Cl)c3)CN(c3ccccc3)C(=O)CO2)CC1 |  | 20.3 µM (active)
3 | OCCC(F)(F)C(F)(F)C(F)(F)C(F)(F)C(F)(F)C(F)(F)C(F)(F)C(F)(F)F | inactive | 18.2 µM (active) and 15.6 µM (active)
4 | CCCCCCCCCCCCc1ccccc1S(=O)(=O)O | inactive | 
5 | c1ccc2c(c1)ccc1ccccc12 | inactive | 
6 | CCCCCCCCCCCCCCCS(=O)(=O)Oc1ccccc1 | inactive | 
7 | N#C[C@@H]1CC(F)(F)CN1C(=O)CNC1CC2CCC(C1)N2c1ncccn1 (stereo not given in full) | inactive | 
8 | O=C(O)c1ccccc1C(c1ccc(O)cc1)c1ccc(O)cc1 | inactive | 
9 | OCCC(F)(F)C(F)(F)C(F)(F)C(F)(F)C(F)(F)C(F)(F)F | inactive | 
10 | c1ccc2c(c1)Cc1ccccc1-2 | inactive | 
11 | C=C(C)C(=O)OCCC(F)(F)C(F)(F)C(F)(F)C(F)(F)C(F)(F)C(F)(F)F | inactive | 20 µM (active)
12 | CC1=C(/C=C/C(C)=C/C=C/C(C)=C/C(=O)O)C(C)(C)CCC1 | inactive | 
13 | Nc1cccc2c(N)cccc12 | inactive | 
14 | NC(=O)N1C(=O)C(C(=O)c2cc(Cl)cs2)c2cc(F)c(Cl)cc21 (stereo not given) |  | 15.2 µM (active)
15 | COCC(C)O (stereo not given) | inactive | 
16 | COC(=O)CCCCC(=O)OC | inactive | 
17 | CC(C)(C)c1cccc(C(C)(C)C)c1O | inactive | 
18 | CCOC(=O)CC(O)(CC(=O)OCC)C(=O)OCC | inactive | 
19 | O=C(OCCOCCOC(=O)c1ccccc1)c1ccccc1 | inactive | 

Row | SMILES | outcome | AC50
20 | NC(=O)N(O)[C@@H]1C=C[C@H](Oc2cccc(Oc3ccc(F)cc3)c2)C1 | inactive | 
21 | O=[N+]([O-])c1ccc(O)cc1 | inactive | 
22 | CCCCCCCCC(=O)O | inactive | 
23 | ClC1=C(Cl)C(Cl)(Cl)C(Cl)=C1Cl |  | 6.82 µM (active)
24 | C#C[C@]1(O)CC[C@H]2[C@@H]3CCC4=CC(=O)CC[C@@H]4[C@H]3CC[C@@]21C |  | 17.1 µM (active)
25 | Oc1cc2ccccc2c2ccccc12 |  | 16.6 µM (active)
26 | CC(O)CO (stereo not given) | inactive | 
27 | Cc1oc(-c2ccccc2)nc1CCOc1ccc(C[C@H](Nc2ccccc2C(=O)c2ccccc2)C(=O)O)cc1 |  | 15.1 µM (active)
28 | CCCCCCC(=O)O | inactive | 
29 | CCCCCCCCCCCCN1CCCC1=O |  | 33.4 µM (active)
30 | CC(C)(C)c1cc(C(C)(C)C)c(O)c(C(C)(C)C)c1 | inactive | 
31 | CN1CCC[C@H]1c1cccnc1 | inactive | 
32 | CC[C@H](c1ccc(O)cc1)[C@@H](CC)c1ccc(O)cc1 |  | 30.6 µM (active)
33 | CC(C)CCCCCCOC(=O)CCCCC(=O)OCCCCCCC(C)C | inactive | 
34 | CCCOc1sc(C(=O)N2CCC(c3cc(CN)ccc3F)CC2)c(C)c1Br |  | 5.82 µM (active)
35 | OC1CCCCC1 | inactive | 
36 | CCC(=C(c1ccc(O)cc1)c1ccc(OCCN(C)C)cc1)c1ccccc1 |  | 8.19 µM (active)
37 | CC(C)(C)c1ccc(O)c(C(C)(C)C)c1 |  | 12.4 µM (active)
38 | CCCCOCCO | inactive | 
